# Source: PubChem BioAssay
# Compounds with a hit are over-represented: about 0.99% of the library has one in this group of screens.
# PKA inh = inhibitors of human PKA kinase activity, primary screen, biochemical, ATP-depletion luminescence, Kemptide substrate; cAMP-dependent protein kinase catalytic subunit alpha (Homo sapiens), P17612; PKA Kemptide phosphorylation, Kinase-Glo ATP luminescence; inhibition, % at 6 µM; 65,000 compounds, 0.1% hits; AID 524, 2006;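 active = inhibition above the screen-wide mean inhibition plus 3 SD, cut at about 21% in these data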
# Cdc25B inh = inhibitors of Cdc25B phosphatase catalytic domain, primary screen, biochemical, OMFP fluorescence; M-phase inducer phosphatase 2 (Homo sapiens), P30305; 65,000 compounds, 0.1% hits; recombinant Cdc25B, OMFP fluorescence Ex485/Em525; inhibition, %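 (compounds tested at 10 µM final in the well)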; in the data active = inhibition above about 50%
# DUSP1 inh = MKP-1 phosphatase inhibitors, primary screen, biochemical, in vitro | recombinant MKP-1, OMFP hydrolysis fluorescence | AID 374, 2006 | inhibition, %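 (compounds tested at a single concentration somewhere between 10 and 100 µM)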 | 65,000 compounds, 0.15% hits;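 active = inhibition above about 50%, limit read from the data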;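 also: 0% = DMSO max control wells and 100% = wells with enzyme stopped by NaOH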
# ROCK2 blocker = inhibitors of human ROCK2 kinase, primary screen, biochemical, high-throughput, luminescence; purified ROCK2, Kinase-Glo ATP depletion luminescence; AID 604, 2007; Rho-associated protein kinase 2 (Homo sapiens), O75116; 60,000 compounds, 0.35% hits; inhibition, % at 6 µM;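 active = inhibition above the screen-wide mean inhibition plus 3 SD, cut at about 18% in these data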;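 also: plate controls were DMSO wells for no effect and Y-27632 control wells after no-enzyme background subtraction for full effect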
# SK-BR-3 tox 24h = SK-BR-3 proliferation inhibitors, primary screen, cell-based, human, 24 h. SK-BR-3 viability, CellTiter-Glo ATP luminescence; active compounds read low. viability, % at 10 µM. 41,000 compounds, 0.47% hits;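 active = viability at or below the median of all test compounds minus 3 SD, in both replicates if run twice, cut at about 45% in these data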;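 also: 100% = median untreated cell wells and 0% = median positive control drug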
# Hsp90 block = tumor Hsp90 inhibitors, primary screen, cell lysate, fluorescence polarization, NCI-N417 lysate; Heat shock protein HSP 90-alpha (Homo sapiens), P07900; Cy3B-geldanamycin FP displacement; inhibition, % at 30 µM; 64,000 compounds, 0.35% hits;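 active = inhibition above 50%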;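 also: 0% = tracer plus lysate wells and 100% = tracer alone without lysate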
# Redox H2O2 0p5DTT = redox cycling H2O2 generation, 0.5 mM DTT, dose response, artefact control, biochemical, Cdc25B catalytic domain. 30 compounds, 50% hits. EC50, µM. cell-free redox cycling H2O2 generation. shares compounds with Cdc25B inh; in the data active = EC50 below about 30 µM
# Redox H2O2 1DTT = redox cycling H2O2 generation, 1 mM DTT, dose response, artefact control, biochemical, 1.0 mM DTT, Cdc25B catalytic domain | EC50, µM | cell-free redox cycling H2O2 generation | 30 tested, under 10 active | shares compounds with Cdc25B inh; in the data active = EC50 below about 50 µM
# * hit, by the source's call; · = no result given.
SMILES,PKA inh,Cdc25B inh,DUSP1 inh,ROCK2 blocker,SK-BR-3 tox 24h,Hsp90 block,others
Cc1ccc2c(c1)C1C=CCC1C(C(=O)O)N2 (stereo not given),-4,51*,20,-4,72,-25,Redox H2O2 0p5DTT=>50;Redox H2O2 1DTT=>50
CCOC(=O)c1oc2c(O)c(O)ccc2c(=O)c1-c1nncn1-c1ccccc1,10,3,-3,7,94,61*,
Cc1cc(N2CCOCC2)c2c(N)c(C)cc(C)c2n1,10,-11,1,19*,92,-1,
CC/C(=C\C(=O)c1cccnc1)Nc1ccc(C)c(C)c1,12,-11,-17,14,89,-2,
OC[C@H]1O[C@@H](n2cnc3c(NCCc4ccccc4)ncnc32)C(O)[C@H]1O (stereo not given in full),·,·,·,·,·,0,
O=C(NCc1cccnc1)C1c2ccccc2C(=O)N1Cc1ccco1 (stereo not given),8,-3,5,5,·,57*,
Clc1ccccc1-c1nn2c(-c3ccncc3)nnc2s1,18,-9,9,19*,97,-1,
CCNC(=O)C1OC(n2cnc3c(NCc4ccccc4)ncnc32)C(O)C1O (stereo not given),·,·,·,·,·,4,
NC(=NCc1ccc(Cl)c(Cl)c1)NC(=O)c1nc(Cl)c(N)nc1N,·,·,·,·,·,-3,
CCCCN(C)S(=O)(=O)c1ccc(C(=O)Nc2nnc(CSC)o2)cc1,14,-1,-6,7,43*,-1,
COc1ccc(CNC(=O)CSc2nnnn2-c2ccc(O)cc2)cc1,8,-11,16,·,86,·,
CNC(=O)[C@H]1O[C@@H](n2cnc3c(NCc4cccc(I)c4)ncnc32)C(O)[C@H]1O (stereo not given in full),·,·,·,·,·,-3,
CC1CCN(c2ccccc2N)CC1,0,5,-7,1,102,1,
O=C(O)CC1CCCc2ccccc2C1O (stereo not given),·,·,·,·,·,-5,
CCCc1cc2c(cc1NS(=O)(=O)c1ccc(CCNC(C)=O)cc1)OCO2,-3,6,0,1,·,57*,
NCC1OC(O[C@@H]2[C@H](O)C(OC3C(O)C(N)CC(N)C3OC3OC(CO)C(O)C(O)C3N)O[C@@H]2CO)C(N)C(O)C1O (stereo not given in full),·,·,·,·,·,1,
CC(=O)Nc1cc(OC(C)=O)c2nonc2c1OC(C)=O,12,100*,-17,84*,2.2*,91*,Redox H2O2 0p5DTT=3.9*;Redox H2O2 1DTT=14*
COc1cccc2c1NC(C(=O)O)C1CC=CC21 (stereo not given),2,51*,42,1,·,-26,Redox H2O2 0p5DTT=>50;Redox H2O2 1DTT=>50
CCOC(=O)c1c(C)oc2c1c(C=NCC1CCCO1)c(O)c1ccccc12 (stereo not given),2,28,35,-1,·,64*,
COc1ccc2nccc(C)c2c1,·,·,·,·,·,-1,
CCn1nnc(-c2ccccc2NC(=O)c2cccc(-n3cnnn3)c2)n1,16,-3,14,4,42*,-5,
COCCNC(=O)c1nn(-c2cc(OC)cc(OC)c2)c(=O)c2ccccc12,-4,-3,-5,-2,·,-4,
CN(CCO)C(=O)CCC(=O)Nc1ccc(S(N)(=O)=O)cc1,9,1,-24,4,103,-4,
Cc1cc(NC(=O)CS(=O)(=O)c2cn(Cc3ccccc3Cl)c3ccccc23)no1,4,·,6,·,34*,-6,
CCc1cc2c(=O)[nH]cnc2s1,23*,0,-25,51*,91,-7,
SMILES,PKA inh,Cdc25B inh,DUSP1 inh,ROCK2 blocker,SK-BR-3 tox 24h,Hsp90 block,others
FC(F)(F)c1cc(-c2ccco2)nc(NCc2ccco2)n1,4,0,12,·,88,-5,
C[C@@H](NC(=O)/C(C#N)=C/c1ccc(O)c(O)c1)c1ccccc1,·,·,·,·,·,77*,
O=C(O)CCCCCC[C@H]1C(=O)NC(=O)N1CC[C@@H](O)C1CCCCC1,·,·,·,·,·,2,
Cc1c(CCC#N)c(N2CCCCC2)n2c(nc3ccccc32)c1C#N,5,25,-23,6,76,-2,
Cc1cc(O)cc(O)c1-c1onc(C(F)(F)F)c1-c1cscn1,12,-4,27,3,·,69*,
CCCCN(CCCC)S(=O)(=O)c1ccc(C(=O)Nc2nnc(COC)o2)cc1,2,0,10,2,56,-3,
O=C(COC(=O)c1cccs1)NC1CCCCC1,10,-5,-1,6,78,-3,
CCC(=O)N1CCNC(=O)C1CC(=O)Nc1ccc(C)c(Cl)c1 (stereo not given),-2,-5,8,-5,101,-4,
Cc1cc(NC(=O)COC(=O)C(Nc2ccc(C(F)(F)F)cc2Cl)C(C)C)no1 (stereo not given),6,-17,-7,3,·,-2,
Nc1cccc2cnccc12,-6,81*,6,26*,106,63*,Redox H2O2 0p5DTT=>50;Redox H2O2 1DTT=>50
CCOC(=O)N1CCC(NC(=O)c2cccn3c(=O)c4cc(Br)ccc4nc23)CC1,-5,-7,53*,·,·,-4,
O=C(c1n[nH]c(=O)c2ccccc12)N1CCN(C2c3ccccc3-c3ccccc32)CC1,-1,2,52*,2,·,90*,
Cc1ccccc1OCC(O)Cn1c(NCCN(C)C)nc2c1c(=O)n(C)c(=O)n2C (stereo not given),5,0,3,-2,·,92*,
Cc1nc2ccc(S(=O)(=O)NC(C(=O)N3CCn4c3nc3ccccc34)C(C)C)cc2s1 (stereo not given),10,-4,13,-2,·,-2,
COCCCn1c(SCC(=O)OC2CCCCC2)nnc1-c1cccs1,3,-16,-20,5,102,2,
C[C@H](NC(=O)/C(C#N)=C/c1ccc(O)c(O)c1)c1ccccc1,·,·,·,·,·,75*,
COc1ccc(CNC(=O)C2CCCN2S(=O)(=O)c2ccc(S(=O)(=O)N(C)C)cc2)cc1 (stereo not given),9,-14,-6,1,33*,1,
CC1(NCC(O)COc2cccc3[nH]ccc23)CCC(C(C)(C)NC(=O)CBr)CC1 (stereo not given),·,·,·,·,·,-1,
Cn1c(SCc2ccccc2)nnc1-c1ccncc1,8,3,-2,5,85,-10,
CCN1C(=O)N(C)C2(c3ccccc3)N(C)C(=O)N(C)C12c1ccccc1 (stereo not given),4,7,-2,1,99,2,
